Assay outcomes (PubChem BioAssay)
Nrf2 inh = Nrf2 pathway inhibition; A549 ARE-Fluc reporter, luciferase luminescence, 18-24 h; Potency, µM (titrated, usually from 46 µM), for inactives: at the top dose activity change, negative = inhibition, usual class: inhibitors; hit rate 2.1% among 360,000; note: % is set by controls: 0 for no effect and ±100 for the full control effect; nearly all actives have a fitted effect of over 60% in size
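Reporter: ARE-Fluc in A549. Exposure: 18-24 h, 37 °C, 5% CO2, 5% FBS OPTI-MEM. Readouts: fluorescent cytotoxicity (CellTiter-Fluor), then luminescent Nrf2 signal after BugLite.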
TrxR1 inh = inhibitors of rat thioredoxin reductase 1; Potency, µM (titrated, usually from 114 µM), for inactives: at the highest dose activity change, negative = inhibition, hits mostly inhibitors; hit rate 1% among 390,000; recombinant rTrxR1, NADPH fluorescence consumption, selenite substrate; O89049; AID 588453; note: % is set by controls: 0 for no effect and ±100 for the full control effect; nearly all actives have a fitted effect of over 65% in size
Target sequence (O89049 whole entry, looked up): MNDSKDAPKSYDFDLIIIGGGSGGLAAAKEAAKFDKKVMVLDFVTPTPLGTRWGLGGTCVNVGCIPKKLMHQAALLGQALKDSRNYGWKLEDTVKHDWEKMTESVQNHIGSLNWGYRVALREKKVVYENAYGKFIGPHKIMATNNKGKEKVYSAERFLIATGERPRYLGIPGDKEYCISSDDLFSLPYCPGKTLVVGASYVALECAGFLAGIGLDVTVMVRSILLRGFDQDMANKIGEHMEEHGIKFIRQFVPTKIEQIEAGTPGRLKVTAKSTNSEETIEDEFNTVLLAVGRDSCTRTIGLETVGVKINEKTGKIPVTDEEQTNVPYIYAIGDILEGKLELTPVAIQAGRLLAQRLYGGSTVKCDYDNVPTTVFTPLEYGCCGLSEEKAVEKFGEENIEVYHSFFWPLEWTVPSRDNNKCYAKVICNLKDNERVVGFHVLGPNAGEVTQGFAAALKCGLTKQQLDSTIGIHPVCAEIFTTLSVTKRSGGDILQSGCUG
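Rat TrxR1 (90 nM in the dispensed reagent) was pre-reduced with 400 uM NADPH for 5 min at room temperature, then incubated with compound for 15 min. After 400 uM selenite was added, NADPH fluorescence (Ex 340/Em 450 nm) was followed for 8 min.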
mIDH1 inhibitor = inhibitors of human mutant IDH1 R132H; O75874; IDH1-R132H enzyme, NADPH consumption, diaphorase/resazurin fluorescence; Potency, µM (top dose mostly 76.6 µM), for the others: top-dose activity change, negative = inhibition, most hits filed as inhibitors; hit rate 0.093% among 390,000; AID 602179; note: % is set by controls: 0 for no effect and ±100 for the full control effect; nearly all actives have a fitted effect of over 65% in size
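IDH1-R132H (0.5 ug/mL dispensed) in pH 7.5 Tris buffer was preincubated 30 min with compound, then given a substrate mix of 0.016 mM NADPH and 2 mM alpha-KG for 80 min at room temperature; remaining NADPH was read by diaphorase/resazurin fluorescence.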
A549 tox = kills or reduces viability of A549 cells in Nrf2 counter-screen. A549 ARE-Fluc cells, CellTiter-Fluor viability, 18-24 h. Potency, µM (series often up to 46 µM), for the others: at the top dose activity change, negative = cytotoxicity, usual class: inhibitors. hit rate 0.16% among 390,000; note: % is set by controls: 0 for no effect and ±100 for the full control effect
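A549 ARE_Fluc cells in 5% FBS OPTI-MEM were exposed to compounds in concentration-response for 18-24 h at 37 deg C. Viability was read by CellTiter-Fluor fluorescence (Ex 405/Em 525) after 30 min, before the luciferase read.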
Mito fusion yeast = mitochondrial division inhibition or fusion activation; S. cerevisiae fusion-defective mutant growth rescue, CellTiterGlo 48 h; hit rate 0.23% among 320,000; Potency, µM (doses to about 46.1 µM), for inactives: top-dose growth rescue (activation), usual class: activators; note: % of control where 0% means no effect; nearly all actives have a fitted effect of over 45% in size
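Growth-rescue viability read-out: after 48 h at the non-permissive 37C in glycerol/ethanol YPEG, yeast mitochondrial fusion mutants are measured by CellTiterGlo luminescence; compounds (23 nl pinned per well) restoring growth score as division inhibitors or fusion activators.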
TrxR1 substrate = rat thioredoxin reductase 1 substrate activity | O89049 | purified TrxR1 substrate turnover, NADPH consumption readout | Potency, µM (titrated, usually from 114 µM), for inactives: at the highest dose activity change, negative = substrate turnover | hit rate 0.01% among 390,000 | AID 588456; note: % is set by controls: 0 for no effect and ±100 for the full control effect; nearly all actives have a fitted effect of over 50% in size
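Rat TrxR1, dispensed at 90 nM, was prereduced with 400 uM NADPH (final) for 5 min at ~22 deg C, then incubated with compound 15 min before 400 uM selenite. A first-read NADPH fluorescence drop versus no-compound background flagged substrates.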
An asterisk follows results filed as active; ? = inconclusive; / = no result given; ! = not active in a repeat; [ ] = dose if it differs, or a comment. Compounds with a hit are over-represented: about 3.1% of the library has one in this group of screens. Calls come from the whole dose curve; as a rule, active = well fitted curve in the direction sought with a large enough effect; inconclusive = small, poorly fitted or top-dose-only effect, or another doubt; inactive = no such curve, though single readings can be large; an effect the other way counts as inactive or inconclusive. Potency is the fitted concentration of half-maximal effect.

SMILES | Nrf2 inh | TrxR1 inh | mIDH1 inhibitor | A549 tox | Mito fusion yeast | TrxR1 substrate
Cc1nc2ccccc2c2oc(C(=O)NCC3COc4ccccc4O3)cc12 (stereo not drawn) | 16.4µM* | 2.6%[57.1 µM] | -5.0% | -24.5% | 25.1% | 4.5%[57.1 µM]
COc1cccc(CNC(=O)Cn2nc(C)n3c(cc4cc(C)ccc43)c2=O)c1OC | 5.4% | 7.7% | 11.4% | 0.9% | / | 0.4%
N/C(=N\OC(=O)N1CCOCC1)c1ccc(Br)cc1 | ? | 7.6% | 2.1% | 13µM* | 4.9% | 2.4%
COC(=O)c1ccccc1NC(=O)C1CCCC1 | 6.6% | 16.4%[57.1 µM] | 0.6% | 11.2% | 5.1% | -5.7%
CC1(C)O[C@@H]2C[C@H]3[C@@H]4C[C@H](F)C5=CC(=O)CC[C@]5(C)[C@H]4[C@@H](O)C[C@]3(C)[C@]2(C(=O)CO)O1 | ? | 13.3% | 6.2% | -1.4% | 2.2% | -2.5%
CC(OC(=O)c1ccc2c(c1)OCCO2)C(=O)NC1CCCCC1C (stereo not drawn) | 18.4µM* | 4.6%[57.1 µM] | -0.9% | -16.3% | 3.4% | -0.3%[57.1 µM]
CCCCn1nc(NS(=O)(=O)c2cccc3nonc23)c2cc3cccc(C)c3nc21 | -29.2% | 22.2% | -1.7% | ? | 11.2µM* | 8.2%
C=CCNc1ncnc2c1[nH]c1ccc(Cl)cc12 | 8.2µM* | 11.8% | 3.6% | ? | -2.7% | 9.5%
COC(=O)C1=C(C)NC(=O)/C1=C\c1cc(C)n(-c2c(C)cccc2C)c1C | 23.1µM* | -10.0% | -2.5% | 20.6µM* | 18.7% | -3.2%
O=C(CSc1nc(-c2ccc(F)cc2)[nH]c1-c1ccccc1)Nc1ccccc1 | 20.6µM* | 3.3% | 35.9% | -23.9% | / | 0.3%
O=C(Nc1cccc(C(F)(F)F)c1)Nc1ccc2snnc2c1 | 20.6µM* | 15.6% | 0.5% | ? | / | 0.8%
COc1ccccc1C(=O)Nc1nnc(-c2ccc(F)cc2)s1 | ? | 40.1% | 1.6% | 1.8% | 4.6% | 13.3%
CCCC(=O)Nc1ccc2c(c1)nc1n2CCN(CCOC)C1 | -4.7% | ? | -0.7% | 8.2% | 7.5% | 48.7%[57.1 µM]
CC1Cc2ccccc2N1C(=O)c1ccc(N2CCCC2)c([N+](=O)[O-])c1 (stereo not drawn) | 18.4µM* | -12.6% | -19.5% | ? | 13.8% | -10.6%
CCC(=O)c1ccc(N2CCN(C(=O)c3ccccc3F)CC2)c(F)c1 | -19.0% | -4.8%[57.1 µM] | -7.7% | -0.2% | 10µM* | -0.7%[57.1 µM]
Cc1ccccc1CC1(CO)CCCN(C(=O)c2ccccc2Cl)C1 (stereo not drawn) | -13.7% | 2.0%[57.1 µM] | 3.3% | 0.0% | 4.8% | 1.5%[57.1 µM]
CCC(=O)Nc1nnc(S(=O)(=O)N(C)Cc2ccc(Cl)cc2)s1 | 1.8% | 31.9% | 20.4% | 2.1% | / | 3.3%
Cc1csc(NC(=O)c2ccncc2)n1 | 12.3% | 20.7% | -6.3% | -0.1% | 1.1% | 0.0%
O=C(NCc1ccc(F)cc1)n1c(-c2ccccc2)c(P(=S)(c2ccccc2)c2ccccc2)c2ccccc21 | ? | / | / | -15.7% | / | /
Cc1ccc2nc(CSc3nnc(NC(=O)COc4ccccc4)s3)cc(=O)n2c1 | / | 11.5%[57.1 µM] | 5.2% | -0.4% | / | 3.2%[57.1 µM]
O=C(c1cc(-c2ccco2)on1)N1CCc2ccccc2C1 | ? | 31.6µM* | -4.4% | 2.8% | 29.4% | -8.1%
Cc1ccc(SC(C)C(=O)Nc2ccncc2)cc1 (stereo not drawn) | 13µM* | 25.3% | 6.6% | -1.4% | 10.2% | 7.2%
O=C1C2C3C=CC(C4CC34)C2C(=O)N1/N=C/c1ccc(-c2cccc([N+](=O)[O-])c2)o1 (stereo not drawn) | -3.2% | 3.3%[57.1 µM] | 1.6% | -1.3% | 4.8% | -13.8%
COC(=O)C1=C(C)NC(=O)/C1=C\N(C)C | ? | 15.8µM* | -3.2% | 0.2% | ? | 0.5%[57.1 µM]
COc1ccc(CC(=O)Nc2nc(-c3ccc(OC)c(OC)c3)cs2)cc1OC | 14.6µM* | 7.4% | -1.4% | ? | -14.7% | -4.2%
